Test results from PubChem BioAssay.
Values joined by “and” are separate entries in the source; they are usually repeats but may differ in a detail not shown here. Equal entries are not always repeated. Records with an inconclusive call do not appear. For some assays here: Measured potencies and affinities stand elsewhere. Active and inactive are the calls of the source.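 The calls were made as follows, unless noted: active = thallium flux through the channel raised or lowered by more than 3 SD from vehicle-only wells, actives on both sides; inactive = the rest.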

How the values were obtained:
F380Y = assay: BK channel mutant inhibitors and activators – cell-based, U2OS BacMam, thallium flux, beta subunits, selectivity assay, profiling panel (AID 1259406); conditions: U2OS BacMam BK variants, at 30 µM;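 also: initial slope of Thallos dye fluorescence rise after thallium is added; log ratio against the mean of 0.3% DMSO vehicle wells on the same plate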
F380Y/beta1 = assay: as above; conditions: U2OS BacMam BK variants, at 30 µM
F380Y/beta2Delta = assay: as above; conditions: U2OS BacMam BK variants, at 30 µM
F380Y/beta4 = assay: as above; conditions: U2OS BacMam BK variants, at 30 µM
[1] = biological target: Calcium-activated potassium channel subunit alpha-1 (Homo sapiens) + Leucine-rich repeat-containing protein 26 (Homo sapiens) (UniProt Q12791+Q2I0M4); assay: as above; conditions: U2OS BacMam BK variants, F380Y/Slo1WT/gamma1, at 30 µM
R275C = assay: as above; conditions: U2OS BacMam BK variants, at 30 µM
R275C/beta1 = assay: as above; conditions: U2OS BacMam BK variants, at 30 µM
R275C/beta2Delta = assay: as above; conditions: U2OS BacMam BK variants, at 30 µM
R275C/beta4 = assay: as above; conditions: U2OS BacMam BK variants, at 30 µM
R275C/Slo1WT/beta2 = assay: as above; conditions: U2OS BacMam BK variants, at 30 µM
[2] = antimalarial activity against Dd2 strain (AID 2302;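 active = growth inhibition above 50% at the single 2 µM test dose, taken to imply half-maximal potency below 2 µM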;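 also: 0% = DMSO untreated growth and 100% = chloroquine plus artemisinin killed control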); conditions: P. falciparum Dd2 in RBCs, LDH growth readout, 72 h; at 2 µM; stronger effect = higher value
[3] = biological target: L-lactate dehydrogenase (Plasmodium falciparum (isolate CDC / Honduras)) (UniProt Q27743); assay: PfLDH activity inhibition – cell lysate, 3D7 strain, counter-screen for P. falciparum growth inhibition project (AID 2304; call rule not given here;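 also: 0% = vehicle and 100% = reference inhibitor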); conditions: P. falciparum 3D7 crude extract, LDH APAD/NBT absorbance; at 2 µM; stronger effect = higher value
[4] = inhibition of 3D7 malaria parasite growth – strain 3D7 (AID 2306; call rule not given here;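 also: 0% = DMSO wells and 100% = chloroquine plus artemisinin control wells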); conditions: P. falciparum 3D7 erythrocytic growth, LDH absorbance, 72 h; at 2 µM; stronger effect = higher value
[5] = biological target: Calcium-dependent protein kinase 1 (Plasmodium falciparum (isolate 3D7)) (UniProt P62344); assay: PfCDPK1 kinase inhibitors, biochemical, TCAMS library (AID 1159585; cut-off not given, nearly all actives have IC50 up to about 0.98 µM;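 also: inhibitors leave more ATP so luminescence rises with inhibition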); conditions: recombinant PfCDPK1, Kinase-Glo ATP depletion luminescence
[6] = biological target: Plasmodium falciparum protein kinase 6 (PK6, PF3D7_1337100) (UniProt Q8IDW1); assay: PfPK6 kinase inhibitors, biochemical, TCAMS library (AID 1159586; call rule not given here); conditions: recombinant PfPK6, Kinase-Glo ATP depletion luminescence
[7] = biological target: Protein kinase 7 (PK7), Plasmodium falciparum 3D7 (PF3D7_0213400) (UniProt Q7YTF7); assay: inhibition of Plasmodium PK7 catalytic activity – biochemical, TCAMS antimalarial set, Kinase-Glo luminescence (AID 1159587; call rule not given here); conditions: recombinant PfPK7, Kinase-Glo ATP depletion luminescence
[8] = biological target: Calcium-dependent protein kinase 4 (Plasmodium falciparum (isolate 3D7)) (UniProt Q8IBS5); assay: PfCDPK4 kinase inhibitors, biochemical, TCAMS library (AID 1159588; cut-off not given, nearly all actives have IC50 up to about 0.91 µM); conditions: recombinant PfCDPK4, Kinase-Glo ATP depletion luminescence
[9] = human hepatoma cell viability loss – ATP luminescence, cytotoxicity control for P. falciparum antimalarial project, primary screen (AID 2303;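 active = inhibition above 50%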;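 also: 0% = DMSO wells and 100% = digitonin-killed cells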); conditions: HepG2 viability, 24-48 h, at 10 µM, stronger effect = higher value
[10] = P. berghei load reduction in hepatocytes – cell-based, HepG2, luciferase luminescence, HepG2 viability, primary screen (AID 624349; in the data active = parasite load remaining mostly below about 12%, no sharp cut-off; inactive = mostly above about 10%;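 also: 100% = mean of DMSO negative control wells on the same plate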); conditions: P. berghei liver stage in HepG2, luciferase luminescence, concentration not given here; parasite load remaining: stronger effect = lower value; viability: measured here: HepG2 viability without parasites
[11] = system: Neuropilin-2 / VEGF-C interaction (human); assay: small molecules blocking Neuropilin-2/VEGF-C interaction – biochemical, microplate binding format, z-score (AID 743281; call rule not given here); conditions: microplate NRP2/VEGF-C binding assay; stronger effect = lower value
[12] = modulation of C. elegans fzo-1 (AID 1259413; call rule not given here;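 also: fzo-1 mutant C. elegans worms in liquid wells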); conditions: C. elegans fzo-1 modulator screen, mean read-out; stronger effect = higher value
[13] = EMT-state selective cytotoxicity in co-culture – imaging, PC-3E GFP, TEM4-18 mCherry, primary screen (AID 1345086;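 active = compounds killing one labelled cell type while sparing the other, by normalised counts and ratio limits, not self-fluorescent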;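 also: cells exposed to compound for 72 h before imaging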;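 as to red/green cell ratio (normalised): normalised mesenchymal count divided by normalised epithelial count so high means epithelial killing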); conditions: PC-3E GFP / TEM4-18 mCherry co-culture, imaging cell counts, at 1 µM
[14] = system: Aerobactin synthetase IucA (Klebsiella pneumoniae); assay: inhibition of K. pneumoniae IucA enzyme – biochemical, Tocris library, absorbance (AID 1345561; call rule not given here;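 also: 100% = enzyme without compound and 0% = no enzyme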); conditions: purified IucA enzyme assay, absorbance (OD) read-out; stronger effect = lower value;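 tested at 8 µM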
[15] = viability loss in pontine glioma line – cell-based, SU-DIPG-XIII, MIPE4.0, CellTiter-Glo, qHTS, dose response (AID 1347061; cut-off not given, nearly all actives have AC50 up to about 37 µM;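 also: cells exposed to compound for 48 hours before readout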); conditions: CellTiter-Glo ATP luminescence
[16] = viability loss in pontine glioma line – cell-based, SU-DIPG-IV, MIPE4.0, CellTiter-Glo, qHTS, dose response (AID 1347063; cut-off not given, nearly all actives have AC50 up to about 30 µM;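 also: compound exposure lasted 48 hours before the viability readout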); conditions: CellTiter-Glo ATP luminescence
[17] = growth inhibition of DIPG cells – cell-based, MIPE4.0 library, CellTiter-Glo luminescence, qHTS (AID 1347066; cut-off not given, nearly all actives have AC50 up to about 30 µM;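 also: cells exposed to compound for 48 hours before readout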); conditions: SU-DIPG-VI viability, CellTiter-Glo ATP luminescence
[18] = viability loss with induced miR-34 in A549 – imaging, A549 dox-inducible miR-34, nuclei and caspase counts, primary screen (AID 1347080;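 active = compounds whose cell count with miR-34 switched on is under 0.7 times the count with it off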); conditions: A549 miR-34 inducible, Hoechst nuclei count, 48 h
[19] = biological target: NAD(+) hydrolase SARM1 (Homo sapiens) (UniProt Q6SZW1); assay: blocking NAD cleavage by SARM1 SAM-TIR – cell lysate, NAD-Glo luminescence (AID 1508614;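 active = compound whose remaining NAD level is above about 45 nM, limit read from the data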;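 also: higher remaining NAD means stronger inhibition of SARM1 NADase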); conditions: SAM-TIR HEK293T lysate NADase, at 1 µM, stronger effect = higher value
[20] = biological target: Mitogen-activated protein kinase 7 (Homo sapiens) (UniProt Q13164); assay: Gal4-ERK5 driven luciferase induction – cell-based, HTS, primary screen (AID 1508626;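 active = luciferase signal above three times the same-plate solvent-only control wells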;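 also: luciferase driven by Gal4-ERK5 fusion binding five Gal4 sites before minimal TATA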); conditions: HeLa Gal4-ERK5 transactivation, 18 h, at 5 µM, stronger effect = higher value
[21] = galactose survival enhancers in mitochondrial complex I cybrids – cell-based, galactose medium, ATP luminescence, primary screen (AID 1645843;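 active = z-score of at least 1.8 in each of two replicates, scored against plate mean and spread of sample wells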;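 also: positive z means more ATP and so rescue of galactose-driven cybrid death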); conditions: complex I mutant cybrid cells, 72 h, stronger effect = higher value

Chain of Calcium-dependent protein kinase 4 (Plasmodium falciparum (isolate 3D7)) (Q8IBS5 whole entry, looked up): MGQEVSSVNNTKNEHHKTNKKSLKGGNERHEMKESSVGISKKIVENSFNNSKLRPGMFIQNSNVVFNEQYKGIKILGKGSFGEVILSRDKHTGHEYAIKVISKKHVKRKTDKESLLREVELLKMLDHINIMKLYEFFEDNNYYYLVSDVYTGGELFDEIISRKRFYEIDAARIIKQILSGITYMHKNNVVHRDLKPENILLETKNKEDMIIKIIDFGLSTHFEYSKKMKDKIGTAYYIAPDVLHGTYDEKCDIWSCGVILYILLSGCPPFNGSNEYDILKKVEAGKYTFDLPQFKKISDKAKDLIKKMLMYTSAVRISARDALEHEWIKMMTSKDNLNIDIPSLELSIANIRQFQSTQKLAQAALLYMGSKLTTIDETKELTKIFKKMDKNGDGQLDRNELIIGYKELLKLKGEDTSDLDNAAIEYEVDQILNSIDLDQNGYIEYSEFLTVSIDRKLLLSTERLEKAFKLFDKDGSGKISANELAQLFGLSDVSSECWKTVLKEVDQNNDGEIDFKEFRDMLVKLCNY
Chain of L-lactate dehydrogenase (Plasmodium falciparum (isolate CDC / Honduras)) (Q27743 whole entry, looked up): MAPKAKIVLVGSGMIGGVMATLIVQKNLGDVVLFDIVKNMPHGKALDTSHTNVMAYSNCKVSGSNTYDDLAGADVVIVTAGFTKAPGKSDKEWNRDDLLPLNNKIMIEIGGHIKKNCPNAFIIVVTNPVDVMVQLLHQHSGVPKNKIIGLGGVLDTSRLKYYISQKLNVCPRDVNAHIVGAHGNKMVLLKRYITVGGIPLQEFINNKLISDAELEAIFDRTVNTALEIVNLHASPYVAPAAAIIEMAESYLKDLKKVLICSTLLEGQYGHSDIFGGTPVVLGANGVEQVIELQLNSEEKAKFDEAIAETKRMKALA
Chain of Protein kinase 7 (PK7), Plasmodium falciparum 3D7 (PF3D7_0213400) (Q7YTF7 1-343): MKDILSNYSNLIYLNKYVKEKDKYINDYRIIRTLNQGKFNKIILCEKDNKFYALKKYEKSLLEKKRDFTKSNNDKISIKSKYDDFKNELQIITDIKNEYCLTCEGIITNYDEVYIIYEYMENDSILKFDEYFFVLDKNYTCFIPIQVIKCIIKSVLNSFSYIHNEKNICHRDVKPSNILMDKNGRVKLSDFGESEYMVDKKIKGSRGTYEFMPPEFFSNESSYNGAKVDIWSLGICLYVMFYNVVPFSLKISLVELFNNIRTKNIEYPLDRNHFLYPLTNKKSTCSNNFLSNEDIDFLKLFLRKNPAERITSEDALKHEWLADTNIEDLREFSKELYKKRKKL
Chain of Calcium-activated potassium channel subunit alpha-1 (Homo sapiens) + Leucine-rich repeat-containing protein 26 (Homo sapiens) (Q2I0M4 whole entry, looked up, one chain of several): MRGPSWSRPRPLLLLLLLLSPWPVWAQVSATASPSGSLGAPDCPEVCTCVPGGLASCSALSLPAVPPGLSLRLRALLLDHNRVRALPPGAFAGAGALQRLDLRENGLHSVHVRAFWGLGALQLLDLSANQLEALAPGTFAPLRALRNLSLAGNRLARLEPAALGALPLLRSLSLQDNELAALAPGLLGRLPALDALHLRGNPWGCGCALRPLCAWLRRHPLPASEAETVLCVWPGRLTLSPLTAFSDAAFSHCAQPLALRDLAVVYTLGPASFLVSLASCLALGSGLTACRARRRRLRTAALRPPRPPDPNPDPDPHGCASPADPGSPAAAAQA
Chain of Plasmodium falciparum protein kinase 6 (PK6, PF3D7_1337100) (Q8IDW1 1-305): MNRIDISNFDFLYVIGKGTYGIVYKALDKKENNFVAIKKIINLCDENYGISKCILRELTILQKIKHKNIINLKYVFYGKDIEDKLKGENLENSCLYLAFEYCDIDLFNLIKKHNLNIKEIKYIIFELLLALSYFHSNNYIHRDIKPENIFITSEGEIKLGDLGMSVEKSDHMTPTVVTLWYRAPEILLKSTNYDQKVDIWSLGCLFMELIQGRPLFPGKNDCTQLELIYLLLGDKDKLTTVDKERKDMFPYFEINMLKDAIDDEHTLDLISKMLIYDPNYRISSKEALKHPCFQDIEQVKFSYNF
Chain of Calcium-dependent protein kinase 1 (Plasmodium falciparum (isolate 3D7)) (P62344 whole entry, looked up): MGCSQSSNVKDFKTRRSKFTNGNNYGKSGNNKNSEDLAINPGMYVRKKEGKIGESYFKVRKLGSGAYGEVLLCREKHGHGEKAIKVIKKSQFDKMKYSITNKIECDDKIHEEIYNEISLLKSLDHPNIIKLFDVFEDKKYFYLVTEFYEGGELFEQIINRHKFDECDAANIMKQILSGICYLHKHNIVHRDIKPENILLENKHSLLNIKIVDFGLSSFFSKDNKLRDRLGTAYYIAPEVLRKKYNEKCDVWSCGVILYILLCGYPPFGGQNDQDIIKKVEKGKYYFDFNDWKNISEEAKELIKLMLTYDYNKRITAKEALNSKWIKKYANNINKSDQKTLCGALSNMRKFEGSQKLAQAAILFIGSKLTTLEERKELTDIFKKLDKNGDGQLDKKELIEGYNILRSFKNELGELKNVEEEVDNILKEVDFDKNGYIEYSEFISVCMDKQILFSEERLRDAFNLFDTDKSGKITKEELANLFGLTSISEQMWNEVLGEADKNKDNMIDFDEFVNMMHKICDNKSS
Chain of NAD(+) hydrolase SARM1 (Homo sapiens) (Q6SZW1 whole entry, looked up, the tested form may be a part): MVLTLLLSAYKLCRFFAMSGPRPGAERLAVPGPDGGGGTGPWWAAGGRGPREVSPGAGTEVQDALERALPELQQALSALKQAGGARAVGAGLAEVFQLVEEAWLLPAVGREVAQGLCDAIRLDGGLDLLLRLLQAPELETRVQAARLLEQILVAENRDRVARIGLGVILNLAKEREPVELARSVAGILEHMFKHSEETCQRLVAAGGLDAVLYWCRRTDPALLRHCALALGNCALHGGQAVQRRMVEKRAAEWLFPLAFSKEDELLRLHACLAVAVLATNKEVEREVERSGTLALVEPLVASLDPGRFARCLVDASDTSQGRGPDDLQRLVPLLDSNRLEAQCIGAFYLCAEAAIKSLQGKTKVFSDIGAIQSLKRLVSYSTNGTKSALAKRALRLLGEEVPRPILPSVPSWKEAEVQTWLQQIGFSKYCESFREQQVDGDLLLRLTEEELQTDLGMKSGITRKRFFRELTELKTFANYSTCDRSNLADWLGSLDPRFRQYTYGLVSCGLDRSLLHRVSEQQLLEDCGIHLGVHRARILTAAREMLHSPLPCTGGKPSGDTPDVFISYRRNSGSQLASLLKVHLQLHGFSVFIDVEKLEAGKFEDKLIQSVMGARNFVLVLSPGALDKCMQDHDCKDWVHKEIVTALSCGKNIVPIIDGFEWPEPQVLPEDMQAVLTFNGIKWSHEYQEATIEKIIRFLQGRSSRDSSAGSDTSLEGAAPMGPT
Chain of Mitogen-activated protein kinase 7 (Homo sapiens) (Q13164 whole entry, looked up, the tested form may be a part): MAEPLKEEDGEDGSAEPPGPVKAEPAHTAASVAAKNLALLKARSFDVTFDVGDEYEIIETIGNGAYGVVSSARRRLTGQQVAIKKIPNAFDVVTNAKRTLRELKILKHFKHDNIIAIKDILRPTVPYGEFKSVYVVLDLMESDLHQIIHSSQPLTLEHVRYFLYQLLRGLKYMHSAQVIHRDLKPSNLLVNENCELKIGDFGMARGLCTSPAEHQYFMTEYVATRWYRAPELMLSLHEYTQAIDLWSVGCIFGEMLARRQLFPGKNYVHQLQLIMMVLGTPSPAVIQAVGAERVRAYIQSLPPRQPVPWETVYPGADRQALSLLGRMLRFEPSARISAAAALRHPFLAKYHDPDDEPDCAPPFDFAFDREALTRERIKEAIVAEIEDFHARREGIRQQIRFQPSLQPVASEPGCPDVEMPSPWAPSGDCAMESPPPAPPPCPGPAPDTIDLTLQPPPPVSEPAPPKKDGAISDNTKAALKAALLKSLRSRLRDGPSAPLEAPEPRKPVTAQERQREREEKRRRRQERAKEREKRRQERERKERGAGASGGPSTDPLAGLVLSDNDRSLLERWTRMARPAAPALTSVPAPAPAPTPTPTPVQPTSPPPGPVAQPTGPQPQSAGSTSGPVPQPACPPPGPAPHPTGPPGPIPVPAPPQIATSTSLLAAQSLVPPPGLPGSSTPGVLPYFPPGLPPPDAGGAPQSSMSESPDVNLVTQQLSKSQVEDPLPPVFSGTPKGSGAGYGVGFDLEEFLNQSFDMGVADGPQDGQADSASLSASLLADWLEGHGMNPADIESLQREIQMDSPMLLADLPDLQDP

Cc1csc2sc(C=C(C#N)C#N)c(C)c12
inactive: log fold change Tl+ flux (F380Y) 0.0324 | log fold change Tl+ flux (F380Y/beta1) -0.023 | log fold change Tl+ flux (F380Y/beta2Delta) 0.0231 | log fold change Tl+ flux (F380Y/beta4) 0.00092 | log fold change Tl+ flux [1] 0.0126 | log fold change Tl+ flux (R275C) 0.0225 | log fold change Tl+ flux (R275C/beta1) 0.0369 | log fold change Tl+ flux (R275C/beta2Delta) 0.00343 | log fold change Tl+ flux (R275C/beta4) 0.00359 | log fold change Tl+ flux (R275C/Slo1WT/beta2) 0.0163

CN1CC(c2ccc(Cl)c(Cl)c2)OC1=N (stereo not given)
inactive: growth inhibition [2] 3% | inhibition [3] 2% | outcome [5] | outcome [6] | outcome [7] | outcome [8]
active: growth inhibition [4] 99%

O=c1[nH]c(=S)[nH]c(O)c1C=C1C=CC=N1
inactive: log fold change Tl+ flux (F380Y) 0.0328 | log fold change Tl+ flux (F380Y/beta1) 0.0561 | log fold change Tl+ flux (F380Y/beta2Delta) 0.06 | log fold change Tl+ flux (F380Y/beta4) 0.0563 | log fold change Tl+ flux [1] 0.0242 | log fold change Tl+ flux (R275C) 0.0249 | log fold change Tl+ flux (R275C/beta1) 0.101 | log fold change Tl+ flux (R275C/beta2Delta) 0.0741 | log fold change Tl+ flux (R275C/beta4) 0.0391 | log fold change Tl+ flux (R275C/Slo1WT/beta2) -0.0255

NC(N)=NC(=O)Nc1ccc([N+](=O)[O-])c(Cl)c1
inactive: growth inhibition [2] 12% | inhibition [3] -10% | outcome [5] | outcome [6] | outcome [7] | outcome [8]
active: growth inhibition [4] 90%

CN1C(=O)OC[C@@H]1Cc1ccc2[nH]cc(C3=CCN(Cc4ccccc4)CC3)c2c1
active: growth inhibition [2] 66% | growth inhibition [4] 86%
inactive: inhibition [9] 4% | inhibition [3] -9% | outcome [5] | outcome [6] | outcome [7] | outcome [8]

Cn1nc(-c2ccc(S(=O)(=O)NC3CCC(CN4CCC(c5c[nH]c6ccccc56)CC4)CC3)s2)cc1C(F)(F)F (stereo not given)
active: growth inhibition [4] 98% and 96%
inactive: growth inhibition [2] 29% and 24% | inhibition [9] 35% and 38% | inhibition [3] -2% and 9% | outcome [5] | outcome [6] | outcome [7] | outcome [8]

N#CC(C#N)=Cc1cccnc1
inactive: log fold change Tl+ flux (F380Y) 0.00869 | log fold change Tl+ flux (F380Y/beta1) 0.00181 | log fold change Tl+ flux (F380Y/beta2Delta) -0.0117 | log fold change Tl+ flux (F380Y/beta4) -0.0312 | log fold change Tl+ flux [1] 6.5e-05 | log fold change Tl+ flux (R275C) -0.0132 | log fold change Tl+ flux (R275C/beta1) -0.0358 | log fold change Tl+ flux (R275C/beta2Delta) -0.0205 | log fold change Tl+ flux (R275C/beta4) 0.025 | log fold change Tl+ flux (R275C/Slo1WT/beta2) -0.0203

CN1CC=C(c2c[nH]c3ccc(C(=O)c4nccs4)cc23)CC1
active: growth inhibition [2] 73% | growth inhibition [4] 89%
inactive: inhibition [3] 7% | outcome [5] | outcome [6] | outcome [7] | outcome [8]

CCOC(=O)c1cncn1[C@H](C)c1ccccc1
9210: cell count ([18]; measured here: total cells with miR-34 induction, stronger effect = lower value)
0.785: fold change ([18]; measured here: relative caspase fold change +Dox/-Dox)
75.6%: viability [10]
0.93: normalised cell number ([13]; measured here: mesenchymal TEM4-18 mCherry cell survival)
inactive: parasite load remaining [10] 110% | z-score [11] 0.0538 | mean signal [12] 274 | red/green cell ratio (normalised) ([13]; actives lie on both sides) 0.98 | remaining activity [14] 122% | outcome [15] | outcome [16] | outcome [17] | fold change ([18]; stronger effect = lower value) 0.964 | remaining NAD [19] 10 nM | luciferase signal [20] 52 AU | z-score [21] -0.35 | log fold change Tl+ flux (F380Y) -0.0483 | log fold change Tl+ flux (F380Y/beta1) -0.0564 | log fold change Tl+ flux (F380Y/beta2Delta) -0.0261 | log fold change Tl+ flux (F380Y/beta4) -0.0155 | log fold change Tl+ flux [1] 0.0279 | log fold change Tl+ flux (R275C) 0.000434 | log fold change Tl+ flux (R275C/beta1) 0.000109 | log fold change Tl+ flux (R275C/beta2Delta) 0.0419 | log fold change Tl+ flux (R275C/beta4) 0.0313 | log fold change Tl+ flux (R275C/Slo1WT/beta2) 0.023
9560: cell count ([18]; measured here: total cells without miR-34 induction)
0.95: normalised cell number ([13]; measured here: epithelial PC-3E GFP cell survival)
